Source: PubChem BioAssay
Rows were chosen to be rich in hits. Some 2.3% of all compounds tested hit in one or more screens of this group.
Pol III holo inh = inhibitors of bacterial DNA polymerase III holoenzyme; reconstituted DNA polymerase III holoenzyme replication, biochemical; Potency, µM (series often up to 57.1 µM); actives 0.25% (n = 71,000); AID 603
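Reconstituted *E. coli* holoenzyme (0.35 nM Pol III, 1 nM beta, 154 nM SSB, 2 nM primase) was preincubated with compound for 15 min at RT. Synthesis on 1.4 nM ssM13Gori ran 35 min, then was stopped with PicoGreen/EDTA and read as dsDNA fluorescence.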
TsaE inh = inhibitors of E. coli YjeE (TsaE); P0AF67; purified YjeE enzyme, qHTS inhibition assay; Potency, µM; actives 0.05% (n = 71,000)
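Fluorescence polarization of a BODIPY Texas Red–ADP probe (2 uM) bound to purified YjeE (10 uM) was read after 15 min room-temperature incubation with compounds. Loss of polarization marks inhibitors; ADP serves as titrated control.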
Tau fil binding = binders of human tau filaments; recombinant tau filaments, thioflavin S fluorescence, 15 h; filaments grown with octadecylsulfate alongside compound; actives 2% (n = 71,000); Potency, µM (doses to about 57.1 µM); AID 596;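 note: actives lower thioflavin S fluorescence by blocking filaments or displacing dye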
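ThS-based fibril read: tau 1 uM final, inducer ODS 30 uM final, 37 C for 15 h, ex 450/em 510 nm.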
BRCT PPI green = blocks human BRCA1 BRCT binding to phosphopeptide, green readout | P38398 | BRCA1 BRCT-phosphopeptide binding, green fluorescence polarization | Potency, µM (top dose mostly 76.9 µM), most hits filed as inhibitors | actives 0.05% (n = 75,000) | AID 875
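Fluorescence polarization: His-tagged BRCT (~35 kDa BRCA1 C-terminus, 250 nM) bound to 100 nM fluorescein-labeled phosphorylated 10-aa BACH1 peptide, pH 7.3 phosphate buffer with DTT and Tween 20. Compounds incubated 12 min at room temperature; inhibition read as lowered polarization.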
Hsp90 Hop PPI = changes Hsp90-Hop TPR2A binding signal, up or down; actives 0.44% (n = 71,000); Potency, µM (series often up to 57 µM); AlphaScreen TPR2A-His6 binding biotin-Hsp90 C-terminal peptide; active = well fitted curve in either direction with a large enough effect; inconclusive = small, poorly fitted or top-dose-only effect, or another doubt
BRCT inh red = disrupts BRCA1 BRCT binding to phosphoprotein, red fluorophore readout; BRCT-phosphopeptide binding, red fluorescence polarization; Potency, µM (titrated, usually from 76.9 µM), hits mostly inhibitors; actives 0.03% (n = 75,000)
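Rhodamine-labelled pBACH1 10-mer (100 nM) bound to BRCT domain (100 nM) at pH 7.3; compounds incubated 12 min room temperature, polarization read. Free peptide defines full inhibition; unlabelled decapeptide titrated as control.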
Of the large screens only hits and unclear results are named; the others gave an inactive call. Unless noted, calls come from the whole dose curve; as a rule, active = well fitted curve in the direction sought with a large enough effect; inconclusive = small, poorly fitted or top-dose-only effect, or another doubt; inactive = no such curve, though single readings can be large; an effect the other way counts as inactive or inconclusive.

COc1ccc(-n2c(=O)c(-c3cccs3)nc3cnc(N4CCNCC4)nc32)cc1	Hsp90 Hop PPI inconclusive
Cc1occc1-c1nnc(SCC(=O)c2cc3ccccc3oc2=O)o1	Pol III holo inh inconclusive, Tau fil binding 10µM, BRCT PPI green inconclusive, Hsp90 Hop PPI inconclusive
Cc1cccc(OCCCCc2c(C)n[nH]c2C)c1C	Tau fil binding 16µM
CN1CCN(c2ncc3nc(-c4ccc(Cl)cc4)c(=O)n(Cc4cccs4)c3n2)CC1	Tau fil binding 2µM
CCCOc1ccc(C(=O)Nc2ccc(N3CCN(C(C)=O)CC3)cc2)cc1	Tau fil binding inconclusive
Cc1ccc2nc(CSc3nnc(-c4ccco4)o3)cc(=O)n2c1	Pol III holo inh 20µM
O=C(O)/C=C/C(=O)O	none
O=C(CCS(=O)(=O)c1cccc2nonc12)N1CCCc2ccccc21	none
CCC(=O)Nc1cc(OC)c(NC(=O)c2ccccc2)cc1OC	Tau fil binding 12.6µM
COc1ccc(Oc2cn[nH]c2-c2ccc(O)cc2O)cc1	none
CCOC(=O)C1=C(N)n2c(s/c(=C\c3ccco3)c2=O)=C(C(=O)OCC)C1c1ccco1 (centres undefined)	Tau fil binding 15.8µM
CCC(=Nc1ccc(N)cc1)C1=C(O)C(C(=O)OC)C(C)(C)CC1=O (centres undefined)	Tau fil binding 16µM
O=C(Nc1ccccc1)N1CCC2(CCNCC2)CC1	none
COC(=O)c1ccccc1NC(=O)c1ccc2c(c1)C(=O)N(Cc1ccco1)C2=O	none
CCC(C)n1cnc2c(c1=O)c1nc3ccccc3nc1n2Cc1ccccc1OC (centres undefined)	Tau fil binding 3.98µM
CCC1=C2CC[C@H]3C(=O)N(CC(=O)OC)C(=O)[C@H]3[C@H]2[C@@]2(C)C(=NCCc3c[nH]c4ccccc34)OC(=O)N2C1=O	none (no result: Pol III holo inh, TsaE inh, Tau fil binding, Hsp90 Hop PPI)
COc1ccc(CNc2nc(-c3cccnc3)nc3ccccc23)c(OC)c1	none
COc1ccccc1N=c1oc2c(OC)cccc2cc1C(=O)NCc1ccco1	Tau fil binding 2.51µM
CCOc1ccc(C(=O)Nc2ccc(N3CCCC3)cc2)cc1	Tau fil binding 10µM, Hsp90 Hop PPI inconclusive
CC(=O)OC[C@@H]1O[C@@H](Oc2cc(OC(C)=O)c3c(=O)cc(-c4ccc(OC(C)=O)c(OC(C)=O)c4)oc3c2)[C@H](OC(C)=O)[C@H](OC(C)=O)[C@@H]1OC(C)=O	Tau fil binding inconclusive, Hsp90 Hop PPI inconclusive (no result: BRCT PPI green, BRCT inh red)
CC(C)[C@@H](CC(=O)N[C@@H]1CCNC[C@H]1C(=O)N[C@H](CC(=O)N[C@@H](CCC(=O)O)CC(=O)O)Cc1c[nH]c2ccccc12)NC(=O)C[C@H](Cc1c[nH]c2ccccc12)NC(=O)[C@@H]1CCCC[C@H]1N	none (no result: BRCT PPI green, BRCT inh red)
COc1ccccc1C(=O)Nc1ccc(N2CCN(S(C)(=O)=O)CC2)cc1	none
Cc1c(N)c(=O)n(-c2ccccc2)n1C	none
O=c1c(-c2ccc(Cl)cc2)nc2cnc(N3CCNCC3)nc2n1Cc1cccs1	Pol III holo inh 25.1µM, Tau fil binding 3.16µM
C[C@@H]1C(=O)O[C@H]2[C@@H](O)[C@@]34[C@H]5C[C@H](C(C)(C)C)[C@@]36[C@H](OC(=O)[C@@H]6O)O[C@@]4(C(=O)O5)[C@@]12O	Tau fil binding inconclusive, Hsp90 Hop PPI inconclusive (no result: BRCT PPI green, BRCT inh red)
CCCCCSc1nnc2c(n1)OC(C)N(C(C)=O)c1ccccc1-2 (centres undefined)	Tau fil binding 25.1µM
Oc1ccc2ccccc2c1Cc1c(O)ccc2ccccc12	Hsp90 Hop PPI inconclusive
O=C(Nc1c(F)cc(F)cc1Br)c1cc(-c2ccco2)on1	none
CC(C)C(=O)C(C)(C)CCc1ccccn1	none
O=C1CCNc2cc3ccccc3cc21	Tau fil binding 20µM
N#Cc1c(/N=C/c2ccco2)sc2c1CCC2	Tau fil binding 15.8µM
Clc1ccc2c(N3CCCC3)ccnc2c1	Tau fil binding 20µM
CCNc1ncc2nc(-c3cc(F)cc(F)c3)c(=O)n(CCC#N)c2n1	none
COc1ccc(C(=O)Nc2ccc(N3CCOCC3)cc2)cc1OC	none
O=C(Nc1ccc(Nc2ccccc2)cc1)N1CCOCC1	Tau fil binding 15.8µM
Oc1c(C(Nc2nc3ccccc3s2)c2ccco2)ccc2cccnc12 (centres undefined)	Hsp90 Hop PPI inconclusive
